Laboratory results as given in PubChem BioAssay (NCATS).
Results filed as inconclusive are left out. A call without a number means that no potency is given here. Activity calls are given as the source filed them. The call rests on the fitted dose curve; in most records, active means well fitted inhibition curve with a large enough effect; inconclusive means small, poorly fitted or top-dose-only effect; inactive means no such curve, though single readings can be large or run the other way.

Experiment: NS1 protein of Zika virus - qHTS assay to identify small molecule inhibitors in human HEK 293 cells (AID 1347053); further: nearly all actives have a fitted effect of over 55% in size
Settings: HEK293 ZIKV MR766 infection, NS1 TR-FRET, 24 h; series mostly up to 46.1 µM
Source text: National Center for Advancing Translational Sciences [NCATS]
Johns Hopkins University School of Medicine
The non-structural 1 (NS1) protein of zika virus is known to associate with the viral replication complex. This cell-based TR-FRET ZIKV NS-1 assay measures the increased NS-1 protein in human HEK 293 cells after a 24-hour Zika virus infection by a TR-FRET assay readout. A decrease in the Time-resolved fluorescence energy transfer (TR-FRET) signal in this assay by small molecule treatment indicates an inhibitory effect of the small molecule on the expression of Zika virus NS1 correlating with Zika virus replication.
HEK 293 cells were cultured in EMEM (ATCC, Cat. # 30-2003) medium with 10% fetal bovine serum (GE healthcare Life Sciences, Cat. # SH30071.03), and 1% Pen/Strep (Gibco, Cat. # 15140-122). Cells were seeded in the assay plate and incubated at 37 C with 5% CO2 for 20 hours. Compounds were added to cells and incubated for one hour before addition of ZIKV MR766 strain solution to cells (MOI = 0.5). After an incubation at 37 C for 24 hours, the reagent mixture of TR-FRET ZIKV NS1 assay using two anti-ZIKV NS1 antibodies was added to assay plates. The TR-FRET signals in assay plates were measured using an Envision plate reader (PerkinElmer). Data were normalized by using the cell-containing wells without ZIKV as a negative control (0% NS-1) and wells containing ZIKV infected cells as a positive control (100% NS-1 level).
Potency means the concentration at half of the fitted maximal effect.

SMILES | Potency
COc1nc(C)cnc1NS(=O)(=O)c1cccnc1-c1ccc(-c2nnco2)cc1 | inactive
CCNC(=O)[C@H]1O[C@@H](n2cnc3c(N)nc(NCCc4ccc(CCC(=O)O)cc4)nc32)[C@H](O)[C@H]1O | inactive
C[C@]12CCC3=C4CCC(=O)C=C4CC[C@@H]3[C@H]1CC[C@@]2(O)CC#N | inactive
CN(C)c1nc(Cc2ccc(NC(=O)c3ccc(C(F)(F)F)cc3)cc2)nc(N(C)C)c1CC(=O)O | inactive
O=C(Nc1cccc(Cl)c1)Nc1ncc(CCNc2ncnc3ccsc23)s1 | inactive
Cn1c(=O)c(Oc2ccc(F)cc2F)cc2cnc(NC3CCOCC3)nc21 | inactive
CC(C)(C)c1[nH]cnc1C=c1[nH]c(=O)c(=Cc2ccccc2)[nH]c1=O | 0.003 µM (active)
CCCCN(CCCC)CC(O)c1cc(Cl)cc2c1-c1ccc(Cl)cc1C2=Cc1ccc(Cl)cc1 (stereo not given) | inactive
CN(C(Cc1ccc(OS(=O)(=O)c2cccc3cnccc23)cc1)C(=O)N1CCN(c2ccccc2)CC1)S(=O)(=O)c1cccc2cnccc12 (stereo not given) | inactive
Cc1ccc2c(c1)C(=O)[C@]1(O)CCN(c3ccccc3)C1=N2 | inactive
Cc1c(C(=O)Nc2ccc(N3C[C@@H](C)O[C@@H](C)C3)nc2)cccc1-c1ccc(OC(F)(F)F)cc1 | inactive
CC1(C)C(N(O)C(=O)Nc2ccc(Cl)cc2)N(c2ccc(Cl)cc2)C(=O)N1CC(=O)NN=CC=Cc1ccc([N+](=O)[O-])o1 (stereo not given) | inactive
Cc1cccc(Nc2nc(N[C@@H]3CCCC[C@H]3N)ncc2C(N)=O)c1 | 23.5 µM (active)
Cc1nc(C(=O)NCC(=O)O)c(O)c2ccc(Oc3ccccc3)cc12 | inactive
CCN1C[C@H](C)n2c(c(O)c3c(=O)n(Cc4ccc(F)c(Cl)c4)nc(C(=O)NC)c32)C1=O | inactive
CC(C)(C)c1nc(-c2cccc(NS(=O)(=O)c3c(F)cccc3F)c2F)c(-c2ccnc(N)n2)s1 | inactive
CCC(c1ccc(O)cc1)C(CC)c1ccc(O)cc1 (stereo not given) | inactive
Cc1ccc(C(=O)N(CCCN)[C@@H](c2oc3cc(Cl)ccc3c(=O)c2Cc2ccccc2)C(C)C)cc1 | 10.5 µM (active)
CCc1cc(-c2n[nH]c(C)c2-c2ccc3c(c2)OCCO3)c(O)cc1O | inactive
C#C[C@]1(O)CC[C@H]2[C@H]3CCc4cc(OC)ccc4[C@H]3CC[C@@]21C | inactive

SMILES | Potency
C=CC[N+]1([C@H]2C[C@H]3[C@@H]4CC[C@H]5C[C@H](O)[C@@H](N6CCOCC6)C[C@]5(C)[C@@H]4CC[C@]3(C)[C@H]2OC(C)=O)CCCC1 | inactive
O=C(NC[C@H](O)CO)c1ccncc1Nc1ccc(I)cc1F | inactive
C[C@@H]1CC=CC=CC=CC=C[C@@H](O[C@@H]2O[C@H](C)[C@@H](O)[C@H](N)[C@H]2O)C[C@@H]2O[C@](O)(C[C@@H](O)C[C@@H]3O[C@@H]3C=CC(=O)O1)C[C@H](O)[C@@H]2C(=O)O | inactive
CN(C)c1ccccc1CN1CCCN(Cc2ccccc2N(C)C)C1c1ccncc1 | 11.8 µM (active)
Oc1ccc(C=Cc2cc(O)cc(O)c2)cc1 | inactive
CC[C@H](C)n1cc(C)c2c(C(=O)NCc3c(C)cc(C)[nH]c3=O)cc(-c3ccc(N4CCNCC4)nc3)cc21 | inactive
C[C@@H]1[C@H](C)CC[C@]2(C(=O)O)CC[C@]3(C)C(=CC[C@@H]4[C@@]5(C)CC[C@H](O)C(C)(C)[C@H]5CC[C@]43C)[C@@H]12 | inactive
Cc1nc(NC(=O)N2CCC[C@@H]2C(N)=O)sc1-c1csc(C(C)(C)C)n1 | inactive
Nc1ncnc2c1ncn2[C@@H]1O[C@H](CO)[C@@H](O)[C@@H]1O | inactive
COc1cc(Nc2nc3ccccc3nc2NS(=O)(=O)c2ccc(NC(=O)c3ccc(C)c(OC)c3)cc2)cc(OC)c1 | inactive
CC(C)=CCCC(C)=CCCC(C)=CCCC(C)=CCCC(C)=CCCC(C)=CCCC(C)=CCCC(C)=CCCC(C)=CCO | inactive
O=[N+]([O-])c1ccc(Nc2ccccc2-c2ccccc2)c2nonc12 | inactive
COc1nccc(-c2c(-c3ccc(F)cc3)ncn2C2CCNCC2)n1 | inactive
CNC(=O)[C@H](Cc1ccccc1)NC(=O)[C@H](CC(C)C)[C@H](CSc1cccs1)C(=O)NO | inactive
CN1CCC[C@H]1CCO[C@](C)(c1ccccc1)c1ccc(Cl)cc1 | inactive
CCN1CCN(c2ccc(Nc3cc(N(C)C(=O)Nc4c(Cl)c(OC)cc(OC)c4Cl)ncn3)cc2)CC1 | inactive
CN1C(=O)C(Cc2c[nH]c3ccccc23)NC1=S (stereo not given) | inactive
OC(c1cc(C(F)(F)F)nc2c(C(F)(F)F)cccc12)C1CCCCN1 (stereo not given) | 10.5 µM (active)
Cn1c(=O)c(-c2c(Cl)cccc2Cl)cc2cnc(Nc3cccc(C(=O)O)c3)nc21 | inactive
NC[C@H]1O[C@H](O[C@@H]2[C@@H](O)[C@@H](O[C@H]3O[C@H](CO)[C@@H](O)[C@H](N)[C@@H]3O)[C@H](N)C[C@@H]2N)[C@H](O)[C@@H](O)[C@H]1O | inactive
